“And” between values parts separate entries of the source, which are not always exact repeats. Equal values may be shown once. Hit rate of the full screen: of about 5,500 compounds, about 2,000 (36%) were called active. Inconclusive results (about 18%) are left out. No stated cut-off is given here; in the data, active means normalized growth mostly below about 0.91 (no sharp cut-off); inconclusive means no clear call, values can overlap the other calls; inactive means mostly above about 0.92. Some of the results follow.
Assay: chemical genetic growth profiling, strain panel (AID 1159580);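 further: tested at 20 µM; growth read once vehicle control cultures reached saturation at 30 °C; 1 = growth at the plate median or of vehicle wells; lower values mean less growth of the strain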
Conditions: S. cerevisiae deletion strains, growth OD

Measured: normalized growth

O=C(O)c1cc(=O)c(O)c2c(O)c(O)ccc2c1
inactive: locus YAL013W, strain DEP1, active compounds read low 1 | locus YAL021C, strain ccr4, active compounds read low 1.02 | locus YAL026C, strain drs2, active compounds read low 0.993 | locus YAL030W, strain snc1, active compounds read low 1 | locus YBL061C, strain skt5, active compounds read low 0.998 | locus YBR009C, strain hhf1, active compounds read low 0.989 | locus YBR021W, strain FUR4, active compounds read low 0.991 | locus YBR023C, strain chs3, active compounds read low 1 | locus YBR171W, strain sec66, active compounds read low 0.985 | locus YBR229C, strain ROT2, active compounds read low 1.01 | locus YBR231C, strain swc5, active compounds read low 0.988 | locus YBR279W, strain paf1, active compounds read low 0.993 | locus YCL011C, strain gbp2, active compounds read low 0.996 | locus YCL016C, strain dcc1, active compounds read low 1 | locus YCL029C, strain bik1, active compounds read low 1.02 | locus YCL061C, strain MRC1, active compounds read low 0.993 | locus YCL069W, strain vba3, active compounds read low 0.998 | locus YCR088W, strain abp1, active compounds read low 0.99 | locus YDL005C, strain med2, active compounds read low 0.997 | locus YDL035C, strain GPR1, active compounds read low 1 | locus YDL040C, strain nat1, active compounds read low 1.01 | locus YDL074C, strain BRE1, active compounds read low 0.995 | locus YDL101C, strain DUN1, active compounds read low 1.01 | locus YDL134C, strain PPH21, active compounds read low 1 | locus YDL185W, strain tfp1, active compounds read low 0.998 | locus YDL192W, strain arf1, active compounds read low 1.01 | locus YDR001C, strain nth1, active compounds read low 0.997 | locus YDR069C, strain doa4, active compounds read low 0.974 | locus YDR101C, strain arx1, active compounds read low 1.02 | locus YDR137W, strain rgp1, active compounds read low 0.907 | locus YDR150W, strain NUM1, active compounds read low 1 | locus YDR159W, strain sac3, active compounds read low 0.969 | locus YDR162C, strain NBP2, active compounds read low 0.979 | locus YDR195W, strain ref2 0.957 | locus YDR297W, strain sur2, active compounds read low 0.997 | locus YDR318W, strain mcm21, active compounds read low 1.05 | locus YDR334W, strain swr1, active compounds read low 0.984 | locus YDR335W, strain msn5, active compounds read low 0.996 | locus YDR388W, active compounds read low 1.03 | locus YDR392W, strain spt3, active compounds read low 0.997 | locus YDR502C, strain sam2, active compounds read low 1.02 | locus YEL003W, strain gim4, active compounds read low 0.999 | locus YEL037C, strain rad23, active compounds read low 1 | locus YEL061C, strain CIN8 (second series), active compounds read low 1 | locus YEL061C, strain CIN8, active compounds read low 1 | locus YER015W, strain faa2, active compounds read low 0.989 | locus YER016W, strain bim1, active compounds read low 0.999 | locus YER110C, active compounds read low 1.03 | locus YER111C, strain swi4, active compounds read low 0.986 | locus YER155C, strain BEM2 (second series), active compounds read low 1.01 | locus YER155C, strain BEM2, active compounds read low 1.02 | locus YER167W, strain BCK2, active compounds read low 1.03 | locus YFR010W, strain ubp6, active compounds read low 0.986 | locus YGL078C, strain dbp3, active compounds read low 1.01 | locus YGL086W, strain mad1, active compounds read low 1.02 | locus YGL167C, strain pmr1, active compounds read low 1 | locus YGL173C, strain kem1, active compounds read low 1 | locus YGL227W, strain vid30, active compounds read low 0.979 | locus YGL240W, strain doc1, active compounds read low 0.994 | locus YGL248W, strain PDE1, active compounds read low 1 | locus YGL253W, strain hxk2, active compounds read low 0.999 | locus YGR078C, strain PAC10, active compounds read low 0.969 | locus YGR135W, strain pre9, active compounds read low 0.993 | locus YGR229C, strain SMI1, active compounds read low 0.977 | locus YGR252W, strain gcn5, active compounds read low 1.03 | locus YHR013C, strain ard1, active compounds read low 0.975 | locus YHR027C, strain rpn1, active compounds read low 0.998 | locus YHR030C, strain SLT2, active compounds read low 1.01 and 0.987 | locus YHR079C, strain IRE1 (second series), active compounds read low 1.02 | locus YHR079C, strain IRE1, active compounds read low 0.99 | locus YHR094C, strain hxt1, active compounds read low 1.02 | locus YHR129C, strain ARP1, active compounds read low 1.01 | locus YHR142W, strain chs7, active compounds read low 1.02 | locus YHR200W, strain rpn10, active compounds read low 1.03 | locus YIL066C, strain RNR3, active compounds read low 1.03 | locus YIL073C, strain SPO22, active compounds read low 1.14 | locus YIL125W, strain kgd1, active compounds read low 1.01 | locus YIR030C, strain dcg1, active compounds read low 1.03 | locus YJL092W, strain hpr5, active compounds read low 0.998 | locus YJL095W, strain BCK1 (second series), active compounds read low 1 | locus YJL095W, strain BCK1, active compounds read low 0.999 and 0.991 | locus YJL115W, strain asf1, active compounds read low 0.99 | locus YJL129C, strain trk1, active compounds read low 1.04 | locus YJL134W, strain LCB3, active compounds read low 1 | locus YJL154C, strain vps35, active compounds read low 1 | locus YJL164C, strain tpk1, active compounds read low 0.985 | locus YJL166W, strain qcr8, active compounds read low 1 | locus YJL168C, strain set2, active compounds read low 1.01 | locus YJL187C, strain SWE1 (second series), active compounds read low 0.994 | locus YJL187C, strain SWE1, active compounds read low 0.995 | locus YJR043C, strain POL32, active compounds read low 1.04 | locus YJR066W, strain TOR1, active compounds read low 0.892
